Tests used:
Test in all cases: thermal shift delta Tm vs DMSO control; higher = stronger stabilization (binding)
Conditions in all cases: 12.5 µM; protein concentration 2 µM
LOC_OS01G01410-cb001 = tested on: LOC_OS01G01410-cb001
Procedure, shortened: (§1)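 Compounds dissolved in DMSO were added to purified rice kinase domain constructs, which had been expressed in E. coli, for differential scanning fluorimetry. Each well held 19.5 μl of 2 μM kinase in 100 mM potassium phosphate pH 7.5, 150 mM NaCl, 10% glycerol and 5 × SYPRO Orange. Fluorescence was followed from 25°C to 95°C at a rate of 0.05°C/s. Shifts in Boltzmann-fitted melting temperature are triplicate means relative to DMSO-only protein.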

LOC_OS01G02750-cb003 = tested on: LOC_OS01G02750-cb003
Procedure, shortened: as §1

LOC_OS01G10900-cb004 = tested on: LOC_OS01G10900-cb004
Procedure, shortened: as §1

LOC_OS01G13800-cb001 = tested on: LOC_OS01G13800-cb001
Procedure, shortened: as §1

LOC_OS01G14860-cb001 = tested on: LOC_OS01G14860-cb001
Procedure, shortened: as §1

LOC_OS01G21960-cb002 = tested on: LOC_OS01G21960-cb002
Procedure, shortened: as §1

LOC_OS01G39600-cb002 = tested on: LOC_OS01G39600-cb002
Procedure, shortened: as §1

LOC_OS01G48390-cb002 = tested on: LOC_OS01G48390-cb002
Procedure, shortened: as §1

LOC_OS01G51400-cb002 = tested on: LOC_OS01G51400-cb002
Procedure, shortened: as §1

LOC_OS01G52050-cb004 = tested on: T1, LOC_OS01G52050-cb004
T1 sequence (whole entry): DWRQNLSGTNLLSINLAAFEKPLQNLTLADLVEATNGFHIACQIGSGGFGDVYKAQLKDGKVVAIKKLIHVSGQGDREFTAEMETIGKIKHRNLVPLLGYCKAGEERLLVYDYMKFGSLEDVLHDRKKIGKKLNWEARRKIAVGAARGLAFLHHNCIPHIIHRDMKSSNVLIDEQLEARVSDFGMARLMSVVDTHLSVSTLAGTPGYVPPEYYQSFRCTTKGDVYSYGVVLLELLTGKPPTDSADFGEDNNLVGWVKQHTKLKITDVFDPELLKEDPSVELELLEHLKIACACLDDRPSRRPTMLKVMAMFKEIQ
Procedure, shortened: as §1

LOC_OS01G57100-cb003 = tested on: LOC_OS01G57100-cb003
Procedure, shortened: as §1

LOC_OS01G60330-cb001 = tested on: LOC_OS01G60330-cb001
Procedure, shortened: as §1

LOC_OS01G60700-cb002 = tested on: LOC_OS01G60700-cb002
Procedure, shortened: as §1

LOC_OS01G63280-cb003 = tested on: LOC_OS01G63280-cb003
Procedure, shortened: as §1

LOC_OS01G67340-cb003 = tested on: LOC_OS01G67340-cb003
Procedure, shortened: as §1

LOC_OS01G70970-cb002 = tested on: LOC_OS01G70970-cb002
Procedure, shortened: as §1

LOC_OS02G07810-cb001 = tested on: LOC_OS02G07810-cb001
Procedure, shortened: as §1

LOC_OS02G08530-cb003 = tested on: LOC_OS02G08530-cb003
Procedure, shortened: as §1

LOC_OS02G14120-cb001 = tested on: LOC_OS02G14120-cb001
Procedure, shortened: as §1

LOC_OS02G17970-cb001 = tested on: LOC_OS02G17970-cb001
Procedure, shortened: as §1

Structure (SMILES) | thermal shift delta Tm (LOC_OS01G01410-cb001) [°C] | thermal shift delta Tm (LOC_OS01G02750-cb003) [°C] | thermal shift delta Tm (LOC_OS01G10900-cb004) [°C] | thermal shift delta Tm (LOC_OS01G13800-cb001) [°C] | thermal shift delta Tm (LOC_OS01G14860-cb001) [°C] | thermal shift delta Tm (LOC_OS01G21960-cb002) [°C] | thermal shift delta Tm (LOC_OS01G39600-cb002) [°C] | thermal shift delta Tm (LOC_OS01G48390-cb002) [°C] | thermal shift delta Tm (LOC_OS01G51400-cb002) [°C] | thermal shift delta Tm (LOC_OS01G52050-cb004) [°C] | thermal shift delta Tm (LOC_OS01G57100-cb003) [°C] | thermal shift delta Tm (LOC_OS01G60330-cb001) [°C] | thermal shift delta Tm (LOC_OS01G60700-cb002) [°C] | thermal shift delta Tm (LOC_OS01G63280-cb003) [°C] | thermal shift delta Tm (LOC_OS01G67340-cb003) [°C] | thermal shift delta Tm (LOC_OS01G70970-cb002) [°C] | thermal shift delta Tm (LOC_OS02G07810-cb001) [°C] | thermal shift delta Tm (LOC_OS02G08530-cb003) [°C] | thermal shift delta Tm (LOC_OS02G14120-cb001) [°C] | thermal shift delta Tm (LOC_OS02G17970-cb001) [°C]
C=CC(=O)Nc1cc(Nc2nccc(-c3c[nH]c4ccccc34)n2)c(OC)cc1N(C)CCN(C)C | 0.92 | 0.98 | 0.33 | 0.08 | 0.37 | 0.6 | 0.12 | 0.83 | 0.34 | 0.96 | 1.63 | 0.87 | 1.61 | 0.65 | 0.79 | 0.59 | 0.87 | 5.01 | 4.93 | 1.65
Cc1c(C(=O)Nc2ccc(Oc3ccnc4[nH]cc(-c5ccccc5)c34)c(F)c2)c(=O)n(-c2ccc(F)cc2)n1C | 0.66 | 2.79 | 1.91 | 0.84 | 0.67 | 1.55 | 2.37 | 1.72 | 0.78 | 2.8 | 1.48 | 5.65 | 1.25 | 5.92 | 1.81 | 1.29 | 0.68 | 3.76 | 6.85 | 1.44
Cn1cnc2c(F)c(Nc3ccc(Br)cc3F)c(C(=O)NOCCO)cc21 | 0.1 | 0.45 | 0.02 | -0.05 | 0.19 | 0.38 | 0.61 | 0.43 | 0.53 | 0.01 | 0.75 | 0.73 | 1.26 | 0.46 | 0.06 | 0.46 | 1.12 | 0.93 | -0.02 | 1.34
C=CC(=O)N1CCN(CCCn2c(=O)c(-c3c(Cl)c(OC)cc(OC)c3Cl)cc3cnc(NC)nc32)CC1 | 0.19 | 0.26 | 0.4 | -0.37 | 0.42 | 0.28 | 0.11 | 0.23 | 0.12 | 0.46 | 1.48 | -0.24 | 0.2 | -0.06 | 0.02 | 0.17 | -0.82 | 0.53 | 0.67 | -0.31
Cc1cc(CS(=O)(=O)c2ccccc2)cc(OCc2ccc(CN3CCC[C@@H]3CO)cc2)c1 | 0.31 | 1.37 | 0.19 | -0.27 | -0.13 | 0.3 | -13.5 | 0.65 | 0.36 | -0.24 | 0.61 | 0.03 | 1.22 | -0.1 | -0.36 | 0.62 | 0.61 | 0.53 | -0.41 | 0.96
O=C(Cc1ccc(-c2ccc(OCCN3CCOCC3)cc2)cn1)NCc1ccccc1 | 0.29 | -0.23 | -0.03 | -0.06 | 0.06 | 0.58 | -1.02 | 0.31 | 0.06 | -0.13 | 1.17 | 0.12 | 1.18 | 0.26 | 0.62 | 0.16 | 0.92 | 0.7 | 0.08 | 1.17

Source: the supplement of paper PMC9694430
